Measurements published in PubChem BioAssay (EPA / NIEHS).
Where “and” joins values, the source holds several entries; their conditions need not be identical. Equal values may be shown once. Inconclusive results are not listed. Where a structure was tested more than once in an assay, its records may differ in their call. Calls of active or inactive are those of the source. Rule for the calls, unless noted: active = hit-call score of the fitted dose curve at least 0.9, where 1 is the maximum; inactive = score below 0.9.

Experiments:
[1] = TOX21_p53_BLA_p2_viability: Viability Assessment in the Tox21 HCT-116 p53 Agonism Beta-lactamase Assay, Phase 2 (AID 2283591; active = hit-call score of the fitted dose curve at least 0.9, where 1 is the maximum;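 note: compound exposure lasted 16 h at 37 °C; actives lower the ATP signal meaning cytotoxicity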)
Outline: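 HCT116 p53-bla cells, 4000/well, dosed after 5 h plating (217-fold dilution of DMSO stocks) and incubated 16 h at 37C. Viability taken as cellular ATP by CellTiter-Glo luminescence after 30 min RT; signal loss marks cytotoxicity.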

[2] = molecular target: Cellular tumor antigen p53 (Homo sapiens) (UniProt P04637); assay: TOX21_p53_BLA_p2_ratio: Tox21 HCT-116 p53 Agonism Beta-lactamase Assay, Ratio, Phase 2 (AID 2283592; active = hit-call score of the fitted dose curve at least 0.9, where 1 is the maximum)
Outline: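 Cleaved-to-uncleaved substrate ratio (460 vs 530 nm) measured in HCT116 cells with an inducible beta-lactamase reporter linked to p53 activity. Compounds incubated 16 h at 37C before 2 h room-temperature CCF4-AM loading.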

[3] = TOX21_p53_BLA_p3_viability: Viability Assessment in the Tox21 HCT-116 p53 Agonism Beta-lactamase Assay, Phase 3 (AID 2283593; active = hit-call score of the fitted dose curve at least 0.9, where 1 is the maximum;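 note: cells exposed to compound for 16 h before reading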)
Outline: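 HCT116 cells, 4000/well, dosed 5 h after plating by pin transfer (217-fold dilution from DMSO stock) and incubated 16 h at 37C, 5% CO2. Viability read as ATP luminescence with CellTiter-Glo after 30 min at room temperature.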

[4] = molecular target: Cellular tumor antigen p53 (Homo sapiens) (UniProt P04637); assay: TOX21_p53_BLA_p3_ratio: Tox21 HCT-116 p53 Agonism Beta-lactamase Assay, Ratio, Phase 3 (AID 2283596; active = hit-call score of the fitted dose curve at least 0.9, where 1 is the maximum)
Outline: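 Cells were seeded at 4000/well, rested 5 h at 37C, then dosed with DMSO compound solutions (217-fold dilution) for 16 h. CCF4-AM substrate was loaded for 2 h at room temperature, and the 460/530 nm emission ratio was fitted for gain of signal versus DMSO.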

[5] = molecular target: Cellular tumor antigen p53 (Homo sapiens) (UniProt P04637); assay: TOX21_p53_BLA_p5_ratio: Tox21 HCT-116 p53 Agonism Beta-lactamase Assay, Ratio, Phase 5 (AID 2283599; active = hit-call score of the fitted dose curve at least 0.9, where 1 is the maximum)
Outline: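 HCT-116 p53-bla cells (4000/well) plated 5 h, dosed with compound (217-fold DMSO dilution) for 16 h at 37 C; CCF4-AM substrate 2 h at room temperature. Activity is the 460/530 nm emission ratio (405 nm excitation), fitted in gain-of-signal direction versus DMSO.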

[6] = TOX21_p53_BLA_p5_viability: Viability Assessment in the Tox21 HCT-116 p53 Agonism Beta-lactamase Assay, Phase 5 (AID 2283600; active = hit-call score of the fitted dose curve at least 0.9, where 1 is the maximum)
Outline: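 Viability is taken from cellular ATP content, measured by luciferase luminescence in the same wells after the beta-lactamase ratio read. Cells are seeded at 4000 per well and exposed to DMSO-dissolved compounds, diluted 217-fold, for 16 h.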

[7] = CCTE_Shafer_MEA_dev_firing_rate_mean: CCTE's Neural Network Formation Assay for Mean Firing Rate, Shafer Lab (AID 2284031)
Outline: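 Read-out: spike count/recording length, averaged over active electrodes, then AUC across days 5, 7, 9, 12. Rat cortical cultures on MEA; continuous 12-day exposure, media and treatment renewed DIV 5, 9; DMSO baseline.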

[8] = CCTE_Shafer_MEA_dev_per_burst_spike_percent: CCTE's Neural Network Formation Assay for Percent of Spikes in a Burst, Shafer Lab (AID 2284032);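 for AC50: fitted as a decrease in burst spike percentage below DMSO baseline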
Outline: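 Value is trapezoidal AUC over recordings on days 5, 7, 9 and 12 of the well-mean fraction of spikes falling in single-electrode bursts; rat cortical cultures exposed continuously from plating, treatment renewed DIV 5 and 9, fitted downward against DMSO.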

[9] = CCTE_Shafer_MEA_dev_active_electrodes_number: CCTE's Neural Network Formation Assay for Number of Active Electrodes, Shafer Lab (AID 2284040; active = hit-call score of the fitted dose curve at least 0.9, where 1 is the maximum;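 note: potency for loss of active electrodes versus DMSO so lower counts are hits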)
Outline: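 Developing rat cortical networks on MEAs, exposed DIV 0–12. Value is the AUC of active-electrode counts (≥5 spikes/min) from days 5, 7, 9, 12, relative to DMSO.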

[10] = CCTE_Shafer_MEA_dev_burst_rate: CCTE's Neural Network Formation Assay for Burst Rate, Shafer Lab (AID 2284042)
Outline: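 Cells plated, treated day 0; recorded DIV 5, 7, 9, 12; fed and re-treated DIV 5, 9. Endpoint: bursts per recording time, active-electrode well mean, trapezoidal AUC, fitted in decreasing direction against DMSO baseline.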

[11] = CCTE_Shafer_MEA_dev_bursting_electrodes_number: CCTE's Neural Network Formation Assay for Number of Bursting Electrodes, Shafer Lab (AID 2284043; active = hit-call score of the fitted dose curve at least 0.9, where 1 is the maximum;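 note: potency is for loss of bursting electrodes relative to DMSO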)
Outline: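 Rat cortical primary neurons, 48-well MEA, 16 electrodes/well; dosing DIV 0–12, re-dosed with full media change DIV 5, 9. Recordings DIV 5/7/9/12, AxIS adaptive spike detector; bursting electrode = ≥1 burst/2 min. AUC across days; loss of signal vs DMSO.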

[12] = CCTE_Shafer_MEA_dev_per_burst_interspike_interval: CCTE's Neural Network Formation Assay for Burst Interspike Interval, Shafer Lab (AID 2284044)
Outline: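 Developmental network-formation MEA in primary rat cortical cultures with exposure spanning days 0–12. Within-burst ISI is averaged per well and integrated across recording days by area under the curve, with DMSO as negative control baseline.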

[13] = CCTE_Shafer_MEA_dev_burst_duration_mean: CCTE's Neural Network Formation Assay for Mean Burst Duration, Shafer Lab (AID 2284045)
Outline: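 Rat cortical cultures, 1.5 x 10^5 cells/well with laminin drop; continuous dosing days 0–12, media plus treatment refreshed DIV 5, 9. AxIS adaptive spike detection; mean single-electrode burst duration, AUC over four recordings, negative direction vs DMSO.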

[14] = CCTE_Shafer_MEA_dev_interburst_interval_mean: CCTE's Neural Network Formation Assay for Mean Interburst Interval, Shafer Lab (AID 2284046);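 note: well-mean interburst interval of bursting electrodes as AUC over four recording days; curve fitted for decrease in interburst interval relative to DMSO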
Outline: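 Developing rat cortical networks on 48-well MEAs receive compound from the day of plating. Burst intervals from each active electrode are averaged per well, and AUC over the recording days is fitted in the negative direction against DMSO.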

[15] = CCTE_Shafer_MEA_dev_inter_network_spike_interval_mean: CCTE's Neural Network Formation Assay for Mean Inter-network Spike Interval, Shafer Lab (AID 2284047)
Outline: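 Rat cortical cultures, 1.5 x 10^5 cells/well on 48-well MEA plates; continuous exposure days 0–12, medium and compound refreshed DIV 5, 9. Mean time between consecutive network-spike peaks; AUC across DIV 5/7/9/12; DMSO baseline, negative fitting direction.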

[16] = CCTE_Shafer_MEA_dev_network_spike_number: CCTE's Neural Network Formation Assay for Number of Network Spikes, Shafer Lab (AID 2284048);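 note: synchronized bursts across electrodes counted on days 5 7 9 12 and integrated as AUC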
Outline: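 Rat cortical primary cultures on 48-well MEA (16 electrodes/well); continuous exposure DIV 0–12, full medium and treatment exchange DIV 5, 9. Readout: network spike count, AxIS adaptive detection, recordings DIV 5/7/9/12 collapsed to AUC; loss-of-signal fit, DMSO baseline.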

[17] = CCTE_Shafer_MEA_dev_network_spike_peak: CCTE's Neural Network Formation Assay for Mean Number of Electrodes in Network Spike, Shafer Lab (AID 2284049);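 note: fitted for loss of signal meaning fewer electrodes in network spikes than DMSO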
Outline: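 Network-spike peak electrode count from recordings on days 5, 7, 9 and 12 was combined as trapezoidal area under the curve. Rat cortical cultures were treated continuously from plating, with compound renewed at each feed (DIV 5, 9); fits versus DMSO.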

[18] = CCTE_Shafer_MEA_dev_spike_duration_mean: CCTE's Neural Network Formation Assay for Mean Spike Duration, Shafer Lab (AID 2284051);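 note: mean network spike duration pooled as area under curve over DIV 5 to 12 recordings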;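 for AC50: potency for a decrease in mean network spike duration versus DMSO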
Outline: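 Readout is the average length of network spikes, clustered firing across electrodes, summed over DIV 5, 7, 9 and 12 as area under the curve. Neurons from rat cortex developed networks on MEA plates under continuous 12-day exposure.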

[19] = CCTE_Shafer_MEA_dev_network_spike_duration_std: CCTE's Neural Network Formation Assay for Standard Deviation of Network Spike Duration, Shafer Lab (AID 2284052);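 note: area under curve of spike duration SD across recording days 5 to 12; hits are decreases in network spike duration SD versus DMSO vehicle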
Outline: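 Read-out is the trapezoidal area-under-the-curve across recordings made on days 5, 7, 9 and 12, fitted in the negative direction against DMSO baseline. Neurons were primary rat cortical cells treated from day 0, with treatment renewed at each feed.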

[20] = CCTE_Shafer_MEA_dev_per_network_spike_spike_number_mean: CCTE's Neural Network Formation Assay for Mean Number of Spikes in a Network Spike, Shafer Lab (AID 2284053);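 note: fitted as decrease in spikes per network spike relative to DMSO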
Outline: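 Continuous twelve-day exposure of developing rat cortical networks grown over 16 microelectrodes per well; spontaneous firing is captured at four time points, and the per-network-spike spike number is integrated over development by trapezoidal AUC.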

[21] = CCTE_Shafer_MEA_dev_per_network_spike_spike_percent: CCTE's Neural Network Formation Assay for Percent of Spikes in a Network Spike, Shafer Lab (AID 2284054)
Outline: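 Read-out: percent of spikes falling in a 0.05 s window at network-spike peak, from spontaneous MEA recordings on days 5, 7, 9 and 12; trapezoidal AUC; loss of signal versus DMSO. Rat cortical cultures, compound present throughout.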

[22] = UKN5_HCS_SBAD2_cell_viability: Viability Assessment in the University of Konstanz (UKN) Leist Lab Neurite Outgrowth Assay in human iPSC-derived immature Dorsal Root Ganglia Neurons (UKN5) (AID 2284056)
Outline: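 iPSC-derived immature peripheral neurons (SBAD2) seeded on Matrigel with CHIR99021, SU5402 and DAPT, dosed 1 h later for 24 h. Viability from Hoechst H-33342 and calcein-AM live staining, high-content imaging; bidirectional fit versus DMSO.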

[23] = CCTE_Shafer_MEA_dev_LDH: CCTE's Lactate Dehydrogenase Assay for Cytotoxicity in the Neural Network Formation Assay, Shafer Lab (AID 2284068; active = hit-call score of the fitted dose curve at least 0.9, where 1 is the maximum;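 note: exposure for twelve days from plating with re-dosing on DIV 5 and 9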)
Outline: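 Cytotoxicity companion to network-formation recordings: rat cortical neurons received compound over 12 days of development, re-dosed at DIV 5 and 9 feeds. Viability was inferred from LDH enzyme activity relative to DMSO.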

[24] = UKN5_HCS_SBAD2_neurite_outgrowth: University of Konstanz (UKN) Leist Lab Neurite Outgrowth Assay in human iPSC-derived immature Dorsal Root Ganglia Neurons (UKN5) (AID 2284070); conditions: actives raise or lower the signal
Outline: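 Cryopreserved SBAD2 peripheral neurons were seeded at 100.000 cells/cm2 in N2-S/KSR medium containing CHIR99021, SU5402 and DAPT, then exposed to compounds for 24 h. Neurite area from calcein-AM high-content imaging was fitted bidirectionally against DMSO.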

[25] = CCTE_Shafer_MEA_dev_AB: CCTE's Alamar Blue Assay for Cytotoxicity in the Neural Network Formation Assay, Shafer Lab (AID 2284083; active = hit-call score of the fitted dose curve at least 0.9, where 1 is the maximum;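 note: resazurin reduction fluorescence as viability of cultured neurons; twelve days of exposure from plating with re-dosing on DIV 5 and 9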)
Outline: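 Fluorescent resazurin reduction serves as the viability read-out, with DMSO as negative control and baseline. Cells were primary rat cortical neurons grown on MEA plates and dosed from day 0 to day 12, treatment renewed on DIV 5 and 9.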

[26] = CCTE_Shafer_MEA_dev_mutual_information_norm: CCTE's Neural Network Formation Assay for Mutual Information Normalization, Shafer Lab (AID 2284091);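 note: mutual information between electrodes summarised as area under curve across four recording days; potency is for a decrease in mutual information relative to DMSO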
Outline: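 Neurons from rat cortex were seeded at 1.5 x 10^5 cells/well onto PEI-coated MEAs in a laminin drop, then exposed to compound from day 0 for twelve days. Network recordings on four days gave mutual information, summarised by AUC relative to DMSO.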

[27] = CCTE_Shafer_MEA_dev_correlation_coefficient_mean: CCTE's Neural Network Formation Assay for Mean Correlation Coefficient, Shafer Lab (AID 2284093);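 note: well mean pairwise spike train correlation integrated as AUC over recording days 5 to 12; potency fitted for loss of correlation relative to DMSO vehicle wells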
Outline: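 Read-out: well-mean correlation coefficient of spike trains between electrode pairs, collapsed over four recording days as trapezoidal area-under-the-curve. Developing rat cortical neuron networks grown on MEAs received test chemical continuously from plating.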

Measured: AC50

Cellular tumor antigen p53 (Homo sapiens), sequence (P04637 whole entry, looked up): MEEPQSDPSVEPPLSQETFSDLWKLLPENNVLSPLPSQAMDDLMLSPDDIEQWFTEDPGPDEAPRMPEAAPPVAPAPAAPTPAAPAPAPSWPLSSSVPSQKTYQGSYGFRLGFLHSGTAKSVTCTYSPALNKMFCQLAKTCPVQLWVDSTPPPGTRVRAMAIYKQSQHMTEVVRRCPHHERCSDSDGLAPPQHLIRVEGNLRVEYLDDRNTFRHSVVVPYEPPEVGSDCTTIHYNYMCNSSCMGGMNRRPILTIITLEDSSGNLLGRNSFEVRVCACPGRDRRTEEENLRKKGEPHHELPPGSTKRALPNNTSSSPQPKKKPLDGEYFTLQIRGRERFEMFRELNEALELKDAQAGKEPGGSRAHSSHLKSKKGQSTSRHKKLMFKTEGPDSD

Brc1ccc(Oc2ccc(Br)cc2Br)c(Br)c1
active: [8] 14.2 µM | [9] 19.8 nM and 10 µM | [11] 22.5 nM and 8.36 µM | [17] 13.2 nM and 10 µM | [18] 15 µM | [20] 25.4 nM and 4 µM | [21] 15.1 µM | [23] 12.3 µM | [25] 8.31 µM | [26] 13.4 nM and 1.98 µM | [27] 92.3 nM and 4.26 µM
inactive: [1] | [2] | [3] | [4] | [5] | [6] | [7] | [8] | [10] | [12] | [13] | [14] | [15] | [16] | [18] | [19] | [21] | [22] | [23] | [24] | [25]
